Screening data: PubChem, National Center for Advancing Translational Sciences (NCATS)
Sampled rows, rich in hits. Any-hit rate of the full collection: about 12%.
JMJD2A Tudor = inhibitors of human JMJD2A Tudor domain; AlphaScreen JMJD2A-Tudor / H3K4me3 peptide binding; Potency, µM (highest dose often 114 µM), hits mostly inhibitors; 4.4% of 390,000 active; AID 504339; O75164; further: nearly all actives have a fitted effect of over 50% in size
G9a inh = G9a (human) methyltransferase inhibition. Potency, µM (titrated, usually from 102 µM), actives largely listed as inhibitors. Q96KQ7. G9a H3K9 monomethylation, AlphaScreen, 2 h. 8.8% of 350,000 active; further: nearly all actives have a fitted effect of over 75% in size
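AlphaScreen detection with an anti-monomethyl H3K9 antibody quantified product after a 2 h room-temperature reaction containing 500 nM biotinylated H3K9 peptide, 20 µM SAM and 20 nM enzyme, which had been preincubated 15 min with compound.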
HP1b chromo inh = HP1-beta chromodomain-methylated histone interaction inhibition. AlphaScreen HP1-beta / biotin-H3K9me3 peptide binding. Potency, µM (top dose mostly 114 µM), most hits filed as inhibitors. 0.56% of 390,000 active; further: nearly all actives have a fitted effect of over 70% in size
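AlphaScreen: HP1-beta (50 nM) preformed 30 min with biotin-H3(1-18)K9me3 peptide (50 nM) in PBS pH 7.4, 0.01% Tween-20. Compound added for 30 min at RT, then streptavidin donor/nickel chelate acceptor beads (10 ug/mL) for 30 min.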
Sfp PPTase inh = blocks B. subtilis Sfp PPTase activity; Biochemical Sfp PPTase activity, qHTS; 3.5% of 310,000 active; Potency, µM, most hits filed as inhibitors; Q9F4F7;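 further: the enzyme is Sfp with the accession as filed and its product quenches rhodamine fluorescence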
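Reaction rates are the 30-min fluorescence difference (ex 525, em 598 nm) in wells containing 15 nM Sfp, 5 uM rhodamine-CoA and 12.5 uM BHQ-2-YbbR at pH 7.6 with 10 mM MgCl2.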
BAZ2B block = blocks human BAZ2B | 4.4% of 360,000 active | AlphaScreen BAZ2B-H3K14Ac peptide displacement | AID 504333 | Potency, µM (series often up to 114 µM), actives largely listed as inhibitors | Q9UIF8; further: nearly all actives have a fitted effect of over 60% in size
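Protein-peptide AlphaScreen: BAZ2B 50 nM, b-H3K14Ac 50 nM, 1x PBS pH 7.4 + 0.01% Tween-20. Preincubation 30 min RT; cpd 30 min RT (top 110 uM); beads 20 min RT, light-protected.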
PLK1 PBD block = inhibitors of human PLK1 polo-box domain binding; AID 720504; Potency, µM, actives largely listed as inhibitors; P53350; 2.8% of 360,000 active; Plk1 PBD binding of FITC phosphopeptide, fluorescence polarization; further: series mostly up to about 57 µM; nearly all actives have a fitted effect of over 65% in size
Target sequence (P53350 whole entry, looked up, the tested form may be a part): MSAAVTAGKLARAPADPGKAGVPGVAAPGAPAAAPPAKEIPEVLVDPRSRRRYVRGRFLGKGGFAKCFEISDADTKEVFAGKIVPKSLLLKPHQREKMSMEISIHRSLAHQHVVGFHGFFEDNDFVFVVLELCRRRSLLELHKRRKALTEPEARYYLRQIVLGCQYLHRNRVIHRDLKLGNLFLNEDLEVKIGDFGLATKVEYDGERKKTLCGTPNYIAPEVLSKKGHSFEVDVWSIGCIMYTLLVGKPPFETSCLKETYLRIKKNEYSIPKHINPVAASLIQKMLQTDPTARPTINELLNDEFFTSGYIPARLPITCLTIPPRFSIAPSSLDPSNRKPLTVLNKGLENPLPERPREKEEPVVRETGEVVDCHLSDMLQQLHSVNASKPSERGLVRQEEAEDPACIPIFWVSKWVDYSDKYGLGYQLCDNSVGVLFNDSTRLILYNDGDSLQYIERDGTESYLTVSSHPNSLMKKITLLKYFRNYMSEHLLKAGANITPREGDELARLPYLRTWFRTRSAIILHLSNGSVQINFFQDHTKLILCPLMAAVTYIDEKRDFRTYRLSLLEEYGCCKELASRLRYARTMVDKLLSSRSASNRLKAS
Large screens that a line does not name were inactive. The call rests on the fitted dose curve; in most records, active means well fitted curve in the direction sought with a large enough effect; inconclusive means small, poorly fitted or top-dose-only effect, or another doubt; inactive means no such curve, though single readings can be large; an effect the other way counts as inactive or inconclusive.

O=C1c2ccccc2C(=O)C1Cc1cccc2ccccc12	JMJD2A Tudor inconclusive, G9a inh 50.1µM, BAZ2B block inconclusive, PLK1 PBD block 6.7µM
CC1Cc2cc(/C(O)=C3/C(=O)C(=O)N(CCCN(C)C)C3c3ccncc3)ccc2O1 (stereo not drawn)	none
COCCNc1nc(-c2cccc(OC)c2)nc2ccccc12	none (no result: JMJD2A Tudor, G9a inh, HP1b chromo inh, BAZ2B block, PLK1 PBD block)
Oc1c(Br)cc(Br)cc1/C=N/n1c(-c2ccccc2)n[nH]c1=S	JMJD2A Tudor 40µM, HP1b chromo inh inconclusive, Sfp PPTase inh inconclusive, BAZ2B block inconclusive, PLK1 PBD block inconclusive
S=c1[nH]nc(Cc2cccs2)n1-c1ccccc1Cl	JMJD2A Tudor 14.1µM, G9a inh 2.24µM
CCOc1cccc2sc(N(CCCN(C)C)C(=O)c3ccc(S(=O)(=O)N4CCc5ccccc5C4)cc3)nc12	none (no result: G9a inh)
Cc1cccc(N2CCN(c3ccc(NC(=O)/C=C(/C(=O)O)c4ccccc4)cc3)CC2)c1	JMJD2A Tudor inconclusive, G9a inh 8.9µM, HP1b chromo inh inconclusive, Sfp PPTase inh inconclusive, BAZ2B block inconclusive
CCn1c2ccccc2c2cc(C3C(C#N)=C(N)Oc4n[nH]c(COC)c43)ccc21 (stereo not drawn)	JMJD2A Tudor inconclusive, G9a inh inconclusive, PLK1 PBD block 5.97µM
O=C(OCC#CCSc1nnc(-c2cccc3ccccc23)o1)c1sc2ccccc2c1Cl	none (no result: G9a inh, HP1b chromo inh, Sfp PPTase inh, BAZ2B block, PLK1 PBD block)
O=C(CCCN1C(=O)/C(=C\c2ccco2)SC1=S)Nc1ccc2ccccc2c1	G9a inh 25µM, Sfp PPTase inh inconclusive, BAZ2B block inconclusive
Cc1ccc(C)c(NC(=O)Cn2c(=O)n(Cc3ccc4c(c3)OCO4)c(=O)c3oc4ccccc4c32)c1	none (no result: Sfp PPTase inh, PLK1 PBD block)
COc1ccc(N2CCN(C(=O)c3ccc4ccccc4n3)CC2)cc1	G9a inh 71µM
Cc1ccccc1NC(=O)CSc1n[nH]c(-c2ccccn2)n1	JMJD2A Tudor 3.5µM, Sfp PPTase inh inconclusive, BAZ2B block 2.8µM
CN1CCN/C1=C(/C(Cl)=C(Cl)Cl)[N+](=O)[O-]	JMJD2A Tudor inconclusive, G9a inh 13µM
O=C1ON=C(c2ccccc2)/C1=C/c1ccc(OS(=O)(=O)c2ccccc2)cc1	JMJD2A Tudor 79µM, G9a inh 8.9µM, HP1b chromo inh inconclusive, BAZ2B block 50µM, PLK1 PBD block 6µM
C[C@H](CO)N1C[C@H](C)[C@H](CN(C)S(=O)(=O)c2ccc(F)cc2)Oc2ncc(Br)cc2C1=O	none (no result: JMJD2A Tudor, G9a inh, HP1b chromo inh, Sfp PPTase inh, BAZ2B block)
CSC1=C(C#N)C(c2ccccc2Cl)C2=C(N1)c1ccccc1C2=O (stereo not drawn)	JMJD2A Tudor 31.6µM, G9a inh 15.8µM, HP1b chromo inh inconclusive, PLK1 PBD block inconclusive
CCCNC(=O)CN1C(=O)CSc2ccc(S(=O)(=O)N3CCC(C)CC3)cc21	none (no result: Sfp PPTase inh, PLK1 PBD block)
Cc1ccc(S(=O)(=O)N2CCOCC2)cc1C(=O)Nc1nc(-c2cccnc2)cs1	none
C[C@H](C(=O)OCO/N=[N+](\[O-])N1CCCC1)c1cccc2ccccc12	Sfp PPTase inh 56µM (no result: G9a inh, BAZ2B block, PLK1 PBD block)
O=C(CSc1nnc2ccc(-c3ccco3)nn12)Nc1ccccc1F	G9a inh 14µM, BAZ2B block inconclusive (no result: Sfp PPTase inh)
Cc1ccccc1OCc1nc(-c2ccc(Br)o2)no1	G9a inh 79µM, BAZ2B block inconclusive
CCCNC(=O)c1cnc2c(-c3ccc(OCC)c(OCC)c3)c(C)nn2c1-c1ccccc1	none (no result: Sfp PPTase inh, PLK1 PBD block)
CCSc1nnc(SCC(=O)N2CCN(C(=O)c3ccco3)CC2)s1	none
O=C(/C=C/c1ccc(F)cc1)NC(=S)NNC(=O)c1cnccn1	JMJD2A Tudor 7.9µM, G9a inh 50µM, BAZ2B block 2.8µM
Cc1cccc(C)c1NC(=S)/C(=C(\[O-])c1cccs1)[n+]1ccccc1	G9a inh 7.9µM, Sfp PPTase inh inconclusive
CN(C)c1ccc(/C=C/C(=O)c2ccccc2)cc1[N+](=O)[O-]	JMJD2A Tudor 45µM, G9a inh inconclusive, HP1b chromo inh inconclusive, BAZ2B block 14µM
O=C(NC(=S)Nn1cnnc1)c1ccccc1Cl	G9a inh 14µM, Sfp PPTase inh 40µM, BAZ2B block inconclusive, PLK1 PBD block inconclusive
CCN(CC)S(=O)(=O)c1ccc2c(c1)N(CC(=O)N1CCN(c3cccc(C)c3)C(C)C1)C(=O)CO2 (stereo not drawn)	none (no result: Sfp PPTase inh, PLK1 PBD block)
O=C(NCc1ccccc1Cl)c1ccc(Cn2c(SCc3ccccc3)nc3cccnc32)cc1	none (no result: Sfp PPTase inh, PLK1 PBD block)
Cn1c(CNC(=O)c2cccs2)n[nH]c1=S	JMJD2A Tudor 14µM, G9a inh 28µM
COc1cc(O)c(C(CCN2CCCC2)c2ccc(N(C)C)cc2)c(OC)c1 (stereo not drawn)	JMJD2A Tudor 22µM, G9a inh inconclusive, HP1b chromo inh inconclusive, BAZ2B block 35µM
CCn1ccnc1CN(C)C(=O)c1cc(COc2ccc(OC)c3ccccc23)on1	JMJD2A Tudor 50µM, HP1b chromo inh inconclusive
Cc1ccc(C(C)C)c(OCCCCN2CCNCC2)c1	JMJD2A Tudor 7.1µM, G9a inh 4µM, HP1b chromo inh inconclusive, Sfp PPTase inh 56µM, BAZ2B block 28µM
O=S(=O)(NCc1ccccn1)c1cc(Cl)ccc1Cl	G9a inh 79µM
CCOc1ccc(CNCc2c(C(=O)O)n(Cc3ccccc3F)c3cc(OC)ccc23)cc1	none (no result: Sfp PPTase inh, PLK1 PBD block)
O=C(Nc1ccc(OC(F)(F)F)cc1)c1noc2c1CCCC2	none (no result: Sfp PPTase inh, PLK1 PBD block)
O=C(CN1C(=O)/C(=C\c2ccco2)SC1=S)Nc1ccc(O)cc1C(=O)O	Sfp PPTase inh 56µM, BAZ2B block 40µM, PLK1 PBD block 17µM
COc1ccc(O[C@H]2C=C[C@@H](c3ccccc3)O[C@H]2COC(=O)CC/C(C)=N\OC[C@@H](C)[C@H](OCc2ccccc2)C(C)C)cc1	none (no result: JMJD2A Tudor, G9a inh, HP1b chromo inh, BAZ2B block, PLK1 PBD block)
